# About 2,000 (36%) of roughly 5,500 compounds were called active. Roughly 18% stayed inconclusive and do not appear here. Some of the results follow. Unmarked numbers belong to inactive results. Cut-off read from the data, not from the text of the source: active = normalized growth mostly below about 0.91 (no sharp cut-off); inconclusive = no clear call, values can overlap the other calls; inactive = mostly above about 0.92.
# Experiment: chemical genetic growth profiling, strain panel (AID 1159580);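 note: tested at 20 µM; growth read once vehicle control cultures reached saturation at 30 °C; 1 = growth at the plate median or of vehicle wells; lower values mean less growth of the strain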
# Settings: growth OD
# [1] = S. cerevisiae deletion strains, locus YDL101C, strain DUN1, hits give low values
# [2] = S. cerevisiae deletion strains, locus YHR030C, strain SLT2, hits give low values
# [3] = S. cerevisiae deletion strains, locus YBR229C, strain ROT2, hits give low values
# [4] = S. cerevisiae deletion strains, locus YDR150W, strain NUM1, hits give low values
# [5] = S. cerevisiae deletion strains, locus YEL061C, strain CIN8, hits give low values
# [6] = S. cerevisiae deletion strains, locus YHR087W, strain rtc3, hits give low values
# [7] = S. cerevisiae deletion strains, locus YJR043C, strain POL32, hits give low values
# [8] = S. cerevisiae deletion strains, locus YJR075W, strain HOC1, hits give low values
# [9] = S. cerevisiae deletion strains, locus YLR039C, strain RIC1, hits give low values
# [10] = S. cerevisiae deletion strains, locus YLR058C, strain SHM2 (second series), hits give low values
# [11] = S. cerevisiae deletion strains, locus YLR085C, strain ARP6, hits give low values
# [12] = S. cerevisiae deletion strains, locus YLR262C, strain YPT6, hits give low values
# [13] = S. cerevisiae deletion strains, locus YML094W, strain GIM5, hits give low values
# [14] = S. cerevisiae deletion strains, locus YMR219W, strain ESC1, hits give low values
# [15] = S. cerevisiae deletion strains, locus YMR263W, strain SAP30, hits give low values
# [16] = S. cerevisiae deletion strains, locus YMR307W, strain GAS1, hits give low values
# [17] = S. cerevisiae deletion strains, locus YNL153C, strain GIM3, hits give low values
# [18] = S. cerevisiae deletion strains, locus YNL298W, strain CLA4 (second series), hits give low values
# [19] = S. cerevisiae deletion strains, locus YNL322C, strain KRE1, hits give low values
# [20] = S. cerevisiae deletion strains, locus YNR030W, strain Alg12, hits give low values
# [21] = S. cerevisiae deletion strains, locus YPL055C, strain LGE1, hits give low values
# [22] = S. cerevisiae deletion strains, locus YPL241C, strain CIN2, hits give low values
# [23] = S. cerevisiae deletion strains, locus YPR135W, strain CTF4, hits give low values
# [24] = S. cerevisiae strains, strain wild type, hits give low values
compound,measurement,setting,value
CCCC1c2ccsc2CCN1C(=S)Nc1ccc(Cl)cc1Cl (centres undefined),normalized growth,"S. cerevisiae deletion strains, locus YAR019C, strain CDC15, hits give low values",0.969
same,normalized growth,"S. cerevisiae deletion strains, locus YBL105C, strain PKC1, hits give low values",0.971
same,normalized growth,"S. cerevisiae deletion strains, locus YBR135W, strain CKS1, hits give low values",0.983
same,normalized growth,"S. cerevisiae deletion strains, locus YBR136W, strain MEC1, hits give low values",0.972
same,normalized growth,"S. cerevisiae deletion strains, locus YBR160W, strain CDC28, hits give low values",0.984
same,normalized growth,"S. cerevisiae deletion strains, locus YDL017W, strain CDC7, hits give low values",0.973
same,normalized growth,"S. cerevisiae deletion strains, locus YDL028C, strain MPS1, hits give low values",0.971
same,normalized growth,[1],0.984
same,normalized growth,"S. cerevisiae deletion strains, locus YDL108W, strain KIN28, hits give low values",0.987
same,normalized growth,"S. cerevisiae deletion strains, locus YDL132W, strain cdc53, hits give low values",0.98
same,normalized growth,"S. cerevisiae deletion strains, locus YDL214C, strain PRR2, hits give low values",0.984
same,normalized growth,"S. cerevisiae deletion strains, locus YDR052C, strain DBF4, hits give low values",0.981
same,normalized growth,"S. cerevisiae deletion strains, locus YDR054C, strain cdc34, hits give low values",0.962
same,normalized growth,"S. cerevisiae deletion strains, locus YDR226W, strain ADK1, hits give low values",0.968
same,normalized growth,"S. cerevisiae deletion strains, locus YDR477W, strain SNF1, hits give low values",0.974
same,normalized growth,"S. cerevisiae deletion strains, locus YER123W, strain YCK3, hits give low values",0.952
same,normalized growth,"S. cerevisiae deletion strains, locus YER133W, strain GLC7, hits give low values",0.968
same,normalized growth,"S. cerevisiae deletion strains, locus YFL009W, strain cdc4, hits give low values",0.971
same,normalized growth,"S. cerevisiae deletion strains, locus YFL029C, strain CAK1, hits give low values",0.967
same,normalized growth,"S. cerevisiae deletion strains, locus YFR003C, strain YPI1, hits give low values",0.975
same,normalized growth,"S. cerevisiae deletion strains, locus YFR019W, strain FAB1, hits give low values",0.986
same,normalized growth,"S. cerevisiae deletion strains, locus YFR028C, strain CDC14, hits give low values",0.963
same,normalized growth,"S. cerevisiae deletion strains, locus YGR040W, strain KSS1, hits give low values",0.959
same,normalized growth,"S. cerevisiae deletion strains, locus YGR052W, strain FMP48, hits give low values",1
same,normalized growth,"S. cerevisiae deletion strains, locus YGR092W, strain DBF2, hits give low values",0.946
same,normalized growth,[2],0.922
same,normalized growth,"S. cerevisiae deletion strains, locus YHR079C, strain IRE1, hits give low values",0.975
same,normalized growth,"S. cerevisiae deletion strains, locus YHR082C, strain KSP1, hits give low values",0.987
same,normalized growth,"S. cerevisiae deletion strains, locus YHR205W, strain SCH9, hits give low values",0.878
same,normalized growth,"S. cerevisiae deletion strains, locus YIL147C, strain SLN1, hits give low values",0.973
same,normalized growth,"S. cerevisiae deletion strains, locus YJL095W, strain BCK1, hits give low values",0.961
same,normalized growth,"S. cerevisiae deletion strains, locus YJL128C, strain PBS2, hits give low values",0.946
same,normalized growth,"S. cerevisiae deletion strains, locus YJL157C, strain FAR1, hits give low values",0.981
same,normalized growth,"S. cerevisiae deletion strains, locus YJR016C, strain ILV3, hits give low values",0.972
same,normalized growth,"S. cerevisiae deletion strains, locus YJR066W, strain TOR1 (second series), hits give low values",0.946
same,normalized growth,"S. cerevisiae deletion strains, locus YJR066W, strain TOR1, hits give low values",0.981
same,normalized growth,"S. cerevisiae deletion strains, locus YKL048C, strain ELM1, hits give low values",0.975
same,normalized growth,"S. cerevisiae deletion strains, locus YKL067W, strain YNK1, hits give low values",0.97
same,normalized growth,"S. cerevisiae deletion strains, locus YKL101W, strain HSL1, hits give low values",0.964
same,normalized growth,"S. cerevisiae deletion strains, locus YKL193C, strain SDS22, hits give low values",0.969
same,normalized growth,"S. cerevisiae deletion strains, locus YKL203C, strain TOR2, hits give low values",1.02
same,normalized growth,"S. cerevisiae deletion strains, locus YLR113W, strain HOG1, hits give low values",0.897
same,normalized growth,"S. cerevisiae deletion strains, locus YLR133W, strain CKI1, hits give low values",0.974
same,normalized growth,"S. cerevisiae deletion strains, locus YLR403W, strain SFP1, hits give low values",0.931
same,normalized growth,"S. cerevisiae deletion strains, locus YML070W, strain DAK1, hits give low values",0.944
same,normalized growth,"S. cerevisiae deletion strains, locus YMR001C, strain CDC5, hits give low values",0.977
same,normalized growth,"S. cerevisiae deletion strains, locus YMR205C, strain PFK2 (second series), hits give low values",0.968
same,normalized growth,"S. cerevisiae deletion strains, locus YMR277W, strain FCP1, hits give low values",0.977
same,normalized growth,"S. cerevisiae deletion strains, locus YNL006W, strain LST8, hits give low values",0.991
same,normalized growth,"S. cerevisiae deletion strains, locus YNL020C, strain ARK1, hits give low values",0.986
same,normalized growth,"S. cerevisiae deletion strains, locus YNL161W, strain CBK1, hits give low values",0.98
same,normalized growth,"S. cerevisiae deletion strains, locus YNL183C, strain NPR1, hits give low values",0.966
same,normalized growth,"S. cerevisiae deletion strains, locus YNL207W, strain RIO2, hits give low values",0.97
same,normalized growth,"S. cerevisiae deletion strains, locus YNL222W, strain SSU72, hits give low values",0.976
same,normalized growth,"S. cerevisiae deletion strains, locus YNL307C, strain MCK1 (second series), hits give low values",0.973
same,normalized growth,"S. cerevisiae deletion strains, locus YOL078W, strain AVO1, hits give low values",0.974
same,normalized growth,"S. cerevisiae deletion strains, locus YOL136C, strain PFK27, hits give low values",0.958
same,normalized growth,"S. cerevisiae deletion strains, locus YOR061W, strain CKA2, hits give low values",0.964
same,normalized growth,"S. cerevisiae deletion strains, locus YOR119C, strain RIO1, hits give low values",1.02
same,normalized growth,"S. cerevisiae deletion strains, locus YOR231W, strain MKK1, hits give low values",0.978
same,normalized growth,"S. cerevisiae deletion strains, locus YOR329C, strain SCD5, hits give low values",0.974
same,normalized growth,"S. cerevisiae deletion strains, locus YPL031C, strain PHO85, hits give low values",0.966
same,normalized growth,"S. cerevisiae deletion strains, locus YPL153C, strain RAD53, hits give low values",0.971
same,normalized growth,"S. cerevisiae deletion strains, locus YPL204W, strain HRR25, hits give low values",0.985
same,normalized growth,"S. cerevisiae deletion strains, locus YPL209C, strain IPL1, hits give low values",0.974
same,normalized growth,"S. cerevisiae deletion strains, locus YPL256C, strain CLN2, hits give low values",0.932
same,normalized growth,"S. cerevisiae deletion strains, locus YPR025C, strain CCL1, hits give low values",0.983
same,normalized growth,"S. cerevisiae deletion strains, locus YPR106W, strain ISR1, hits give low values",0.973
same,normalized growth,"S. cerevisiae deletion strains, locus YPR111W, strain DBF20, hits give low values",0.959
same,normalized growth,"S. cerevisiae deletion strains, strain NNK1, hits give low values",0.965
same,normalized growth,"S. cerevisiae deletion strains, strain TSCII, hits give low values",0.959
O=c1[nH]cnc2ccc(Br)cc12,normalized growth,[3],1.01
same,normalized growth,[1],0.98
same,normalized growth,"S. cerevisiae deletion strains, locus YDL134C, strain PPH21, hits give low values",1.01
same,normalized growth,[4],0.918
same,normalized growth,[5],0.998
same,normalized growth,"S. cerevisiae deletion strains, locus YGR078C, strain PAC10, hits give low values",1
same,normalized growth,[2],0.994
same,normalized growth,[6],1.01
same,normalized growth,"S. cerevisiae deletion strains, locus YJL187C, strain SWE1, hits give low values",1.01
same,normalized growth,[7],1.02
same,normalized growth,[8],1.01
same,normalized growth,"S. cerevisiae deletion strains, locus YKL190W, strain CNB1, hits give low values",1.01
same,normalized growth,[9],1.02
same,normalized growth,[10],1.01
same,normalized growth,[11],1.01
same,normalized growth,[12],1.01
same,normalized growth,[13],0.98
same,normalized growth,[14],1.01
same,normalized growth,[15],0.949
same,normalized growth,[16],1.02
same,normalized growth,[17],1
same,normalized growth,[18],1.04
same,normalized growth,[19],1.01
same,normalized growth,[20],1.01
same,normalized growth,[21],0.921
same,normalized growth,[22],1.01
same,normalized growth,[23],0.97
same,normalized growth,[24],1
O=c1[nH]c(-c2cc(Br)cs2)nc2ccc(Cl)cc12,normalized growth,"S. cerevisiae deletion strains, locus YAL013W, strain DEP1, hits give low values",1.01
same,normalized growth,[3],1.01
same,normalized growth,[1],1
same,normalized growth,[4],0.938
same,normalized growth,[5],1.01
same,normalized growth,[2],1.03
same,normalized growth,[6],1.04
same,normalized growth,[7],1.01
same,normalized growth,[8],1.06
same,normalized growth,[9],1.1
same,normalized growth,[10],1
same,normalized growth,[11],1.06
same,normalized growth,[12],1.07
same,normalized growth,[13],1.04
same,normalized growth,[14],1.13 [resistant] (active)
same,normalized growth,[15],0.954
same,normalized growth,[16],1.06
same,normalized growth,[17],1.04
same,normalized growth,[18],1.04
same,normalized growth,[19],1.01
same,normalized growth,[20],1.04
same,normalized growth,[21],0.896
same,normalized growth,[22],0.999
same,normalized growth,[23],1.07
same,normalized growth,[24],1.02
